Compound activity as filed in PubChem BioAssay.
SMN2 splice up: enhancers of SMN2 splice variant expression | HEK293 SMN2-luciferase splicing reporter, luminescence, 30-36 h | Potency, µM (titrated, usually from 46.1 µM), inactives show at the highest dose activity change, positive = activation, hits mostly activators | 2.8% of 210,000 active; note: % of control where 0% means no effect; nearly all actives have a fitted effect of over 55% in size
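HEK293 cells carry an SMN2 […]–luciferase reporter in which exon 7 inclusion puts luciferase in frame. Cells were plated 10-12 h before compound addition, then incubated 30-36 h at 37C. ONE-Glo luminescence was read; sodium butyrate at 4.5 mM final served as control.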
FLuc modulator: counter-screen for miR-21 project: firefly luciferase inhibitors or activators | P08659 | purified FLuc, Km substrates, luminescence inhibition | Potency, µM (doses to about 57.5 µM), for the others: top-dose activity change, negative = inhibition, hits mostly inhibitors | 6.9% of 360,000 active | AID 588342;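 note: plate controls were vehicle for no effect and reference inhibitor for full effect; nearly all actives have a fitted effect of over 55% in size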
Target sequence (P08659 whole entry, looked up): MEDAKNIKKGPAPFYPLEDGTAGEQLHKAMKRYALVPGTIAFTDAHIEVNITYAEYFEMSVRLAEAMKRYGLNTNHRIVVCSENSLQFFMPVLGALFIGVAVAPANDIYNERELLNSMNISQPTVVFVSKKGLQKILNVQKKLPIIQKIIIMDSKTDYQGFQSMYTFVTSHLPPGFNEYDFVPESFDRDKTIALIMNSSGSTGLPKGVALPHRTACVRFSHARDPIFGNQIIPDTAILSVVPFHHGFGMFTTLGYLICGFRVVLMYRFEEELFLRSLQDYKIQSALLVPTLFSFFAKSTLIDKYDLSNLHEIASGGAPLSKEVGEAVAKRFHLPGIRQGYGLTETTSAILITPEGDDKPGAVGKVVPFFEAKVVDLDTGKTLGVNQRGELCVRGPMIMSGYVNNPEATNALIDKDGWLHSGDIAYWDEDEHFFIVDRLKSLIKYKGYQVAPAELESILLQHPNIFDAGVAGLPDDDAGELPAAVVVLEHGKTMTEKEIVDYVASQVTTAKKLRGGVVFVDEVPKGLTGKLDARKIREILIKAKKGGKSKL
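Purified P. pyralis luciferase, 10 nM final, with Km-level 10 uM D-luciferin and 10 uM ATP in 50 mM Tris acetate pH 7.5, 10 mM Mg acetate, 0.01% Tween-20, 0.05% BSA; 6-point qHTS titration about 60 µM downward; luminescence read.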
Rab9 prom act: Rab9 promoter activation. Huh7 Rab9 promoter-luciferase reporter, luminescence, 24 h. Potency, µM (top dose mostly 9.22 µM), for the others: at the highest dose activation, negative = inhibition, hits mostly activators. 2.8% of 320,000 active. AID 485297; note: % of control where 0% means no effect; nearly all actives have a fitted effect of over 60% in size
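Cell-based reporter: Huh7 stable for Rab9 promoter-driven luciferase, plated in reduced-serum medium with 10% FBS at 1500 cells/well, compound-treated 24 h at 37 °C, luminescence read after 10 min reagent.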
ELG1 genotoxic: genotoxicity induction in ELG1-luciferase HEK293T cells | 1.3% of 330,000 active | Potency, µM (highest dose often 46 µM), for inactives: at the top dose activity change, positive = activation, actives largely listed as activators | AID 504466 | HEK293T ELG1-luciferase reporter, luminescence, 16 h; note: % of control where 0% means no effect; nearly all actives have a fitted effect of over 60% in size
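Genotoxicity was scored as increased ELG1-luciferase reporter signal, measured by ONE-Glo luminescence (30 min, room temperature). Compound or vehicle exposure of the HEK293T reporter cells lasted 16 hr at 37°C.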
Luc counter: Kinase-Glo luciferase inhibition (counter-screen) | 0.28% of 200,000 active | Potency, µM (highest dose often 38.3 µM), for inactives: at the highest dose activity change, negative = inhibition, usual class: inhibitors | Kinase-Glo luciferase, ATP luminescence, 8 min | Q27757; note: % is set by controls: 0 for no effect and ±100 for the full control effect; nearly all actives have a fitted effect of over 60% in size
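Light output from Kinase-Glo luciferase with luciferin and 10 uM ATP in 50 mM imidazole pH 7.2, KCl, MgCl2, Tween 20, BSA; compound pin-delivered, 8-min ambient incubation, then luminescence read.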
NPC1 promoter act: activators of NPC1 promoter; Huh7 NPC1 promoter luciferase reporter, 24 h; Potency, µM (doses to about 9.22 µM), for the others: top-dose activation, most hits filed as activators; 2.4% of 320,000 active; AID 485313; note: % of control where 0% means no effect; nearly all actives have a fitted effect of over 60% in size
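Luminescence from an NPC1 promoter-driven luciferase reporter in stably transfected Huh7 cells was measured after 24 h compound treatment at 37 °C, followed by 10 min ambient incubation with luciferase detection reagent.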
* hit, by the source's call; u = inconclusive; x = no result shown. Only some compounds are listed: those with a hit (about 7.4% of all), similar ones and a draw of the others. Calls come from the whole dose curve; as a rule, active = well fitted curve in the direction sought with a large enough effect; inconclusive = small, poorly fitted or top-dose-only effect, or another doubt; inactive = no such curve, though single readings can be large; an effect the other way counts as inactive or inconclusive. Potency is the fitted concentration of half-maximal effect.

SMILES	SMN2 splice up	FLuc modulator	Rab9 prom act	ELG1 genotoxic	Luc counter	NPC1 promoter act
Cc1ccccc1NC(=O)c1ccc2nccnc2c1	x	u	15.5%	-5.9%	x	-4.7%
O=C1/C(=C/c2ccc(O)c(O)c2)SC(=S)N1Nc1ccccc1	x	19µM*	-6.6%	-7.8%	x	-21.4%
CCCC(=O)n1nc(-c2ccc(Cl)cc2)nc1SC	u	u	27.3%	u	0.7%	27.8%
CCCN1C(=O)/C(=C/c2ccc(C)s2)NC1=S	-4.2%	26.9µM*	-6.6%	-5.8%	-0.2%	-2.3%
Cc1ccc(CNC(=O)c2oc3ccc(S(=O)(=O)N4CCC(C)CC4)cc3c2C)cc1	-27.6%	0.9%	x	x	x	x
NC(=O)c1ccsc1NC(=O)c1ccc2c(c1)CCCC2	1.58µM*	0.601µM*	u	2.59µM*	u	u
COc1cc(C)ccc1OCC(=O)Nc1ccc2c(c1)OCO2	x	7.57µM*	2.82µM*	u	x	u
NC(=O)Cn1cc(C(=O)COc2ccccc2)c2ccccc21	1.3%	u	-2.6%	-1.2%	-3.4%	0.5%
COc1cccc(/C=N/NC(=O)c2cnn(-c3ccccc3)c2N)c1	x	12µM*	u	-2.4%	x	u
S=C(NCc1ccccc1)NN1CCOCC1	3.9%	-0.7%	-6.9%	-5.4%	-1.3%	-8.9%
COC(=O)c1ccc(N=NN2CCCCCC2)cc1	12.6µM*	6.75µM*	3.16µM*	u	-0.8%	2.24µM*
Cc1ccc(Nc2nc(-c3cccnc3)nc3ccccc23)cc1	x	-3.7%	-12.2%	-12.1%	x	-19.9%
O=C(CN(Cc1ccco1)C(=O)CNS(=O)(=O)c1ccccc1)NCc1ccc(F)cc1	-5.2%	6.1%	19.7%	18.4µM*	1.1%	15.8%
Oc1ccccc1Nc1ncnc2c1oc1ccccc12	-1.0%	-1.6%	6.1%	u	0.1%	-2.9%
O=c1c(C=NCCCO)c(-c2ccccc2)[nH]n1-c1nc2ccccc2s1	x	15.1µM*	-11.6%	10.7%	0.0%	0.2%
Cc1cc(O)c(C(c2ccccc2)N2CCN(c3ccc(F)cc3)CC2)c(=O)n1Cc1ccco1 (configuration not stated)	x	-15.2%	x	x	x	x
N/C(=N\OC(=O)c1ccco1)c1cccnc1	7.4%	u	-1.6%	u	-7.5%	6.8%
COc1ccc(-c2cc3onc(-c4c(Cl)cccc4Cl)c3c(=O)n2C)cc1	x	u	1.1%	-3.5%	x	-1.0%
COC(=O)C1=C(C)NC(=O)C1(NC(=O)c1ccc(Cl)cc1)C(F)(F)F (configuration not stated)	x	-1.0%	x	x	x	x
CC(C)NC(=O)N1CC[C@@]2(CCCN(C(=O)c3cc(C(F)(F)F)cc(C(F)(F)F)c3)C2)C1	-1.9%	x	x	x	0.0%	x
CCS(=O)(=O)c1oc(-c2ccc(F)cc2)nc1S(=O)(=O)c1ccc(Br)cc1	11.4%	-3.1%	x	x	x	x
COc1ccc(-n2cc(C(=O)c3ccccc3O)cn2)cc1	u	0.849µM*	0.501µM*	2.31µM*	10µM*	u
COc1ccc(C)cc1Nc1cc(C)nc(C)n1	x	3.6%	x	x	x	x
CN1CCN(c2ccc(NC(=O)c3ccccc3Br)cc2)CC1	u	u	u	14.6µM*	-3.5%	u
COc1cccc(C(=O)Nc2cc(C(F)(F)F)ccc2Cl)c1	-14.2%	u	1.3%	-0.6%	-4.9%	1.5%
SMILES	SMN2 splice up	FLuc modulator	Rab9 prom act	ELG1 genotoxic	Luc counter	NPC1 promoter act
COc1ccc2nc(NC(=O)CCNC(=O)c3ccco3)sc2c1	x	12µM*	3.16µM*	u	x	3.16µM*
Cc1ccc2nc(N3C(=O)CNC3=S)sc2c1	x	1.51µM*	u	20.6µM*	x	1.12µM*
S=c1[nH]nc(Cn2cnc3ccccc32)n1-c1ccccc1	4.2%	-10.1%	0.2%	-1.3%	-2.7%	-0.6%
CC(=O)Nc1ccc(/C=C(\C#N)S(=O)(=O)c2ccc(C)cc2)cc1	x	x	x	3.7%	x	x
COCCNC(=O)c1ccc(Cc2nc3ccccc3[nH]2)cc1	x	x	x	x	-2.6%	x
O=C(Nc1ccccc1F)c1ccc2ncsc2c1	x	u	3.98µM*	18.2%	x	2.24µM*
COc1ccc2nc(/C(C#N)=C\c3ccc(C(=O)O)cc3)[nH]c2c1	x	23.9µM*	0.9%	2.3%	x	-2.4%
Cc1ccc(NC(=O)/C=C/c2ccccc2)c(Br)c1	8.91µM*	2.69µM*	x	x	x	x
Cc1cc(S(=O)(=O)Nc2ccc(C(=O)NCc3cccnc3)cc2)ccc1F	x	0.5%	1.0%	-0.7%	x	3.8%
Cc1ccnc(NC(=O)c2ccc(Cl)c(NC(=O)CCc3ccccc3)c2)c1	u	u	5.2%	-7.1%	-2.7%	10.1%
O=C(O)c1cccc(Nc2ncnc3sccc23)c1	4.3%	7.57µM*	14.8%	-0.5%	-7.4%	28.5%
CCOC(=O)/C=C/C(=O)OCC(=O)Nc1ccc([N+](=O)[O-])cc1	x	6.4%	-3.7%	-3.0%	x	-0.6%
Nc1c(-c2ccc(Cl)cc2)cnc2ncnn12	-10.4%	1.3%	4.9%	2.1%	4.8%	2.6%
Cc1ccc(/C=C2/Sc3ccc(C(=O)N4CCN(C)CC4)cc3NC2=O)cc1	x	15.1µM*	0.4%	2.2%	x	-1.0%
CC1CCN(C(=O)c2ccc3ccccc3c2)CC1	x	12µM*	2.51µM*	u	x	3.55µM*
Clc1ccc2oc(-c3ccccc3)nc2c1	u	2.39µM*	23.4%	u	7.4%	-1.5%
CC(CN1CCOCC1)OC(=O)c1ccc2c(c1)OCCO2 (configuration not stated)	26.5%	26.9µM*	2.24µM*	u	0.5%	u
CC(/C=C1\SC(=S)N(CCC(=O)Nc2ccc(O)cc2)C1=O)=C\c1ccccc1	x	-8.4%	16.4%	-4.3%	x	17.8%
CCOC(=O)C1CCCN(C(=O)c2ccc3oc(CCc4ccccc4)nc3c2)C1 (configuration not stated)	x	13.5µM*	30.0%	11.6%	x	u
COc1ccc(OC)c(/C=C/C(=O)c2ccc3c(c2)OCCO3)c1	x	2.39µM*	22.8%	6.6%	x	20.0%
Cc1nc(/C=C/c2ccccc2)[nH]c(=O)c1-c1ccccc1	2.82µM*	1.9µM*	0.631µM*	u	-1.5%	u
O=C(O)CCCCCn1c(SCc2cc(=O)n3ccccc3n2)nc2ccsc2c1=O	2.6%	0.4%	-8.0%	-0.2%	2.4%	-3.8%
O=C(CSc1nnc(SCc2ccc(Cl)cc2)s1)N/N=C/c1c(Cl)cccc1Cl	-7.1%	-9.2%	5.4%	5.6%	-1.2%	12.5%
